Results: PubChem BioAssay AID493215 (National Center for Advancing Translational Sciences (NCATS), 2011)
Results filed as inconclusive are left out. Calls of active or inactive are those of the source. The call rests on the fitted dose curve; in most records, active means well fitted inhibition curve with a large enough effect; inconclusive means small, poorly fitted or top-dose-only effect; inactive means flat fitted curve, though single readings scatter.

target: Cruzipain (Trypanosoma cruzi) (UniProt P25779); test: Inhibitors of Cruzain: Benzimidazole Series - Round 1; settings: purified cruzain, Z-FR-AMC fluorogenic cleavage; series mostly up to 57.1 µM; activity change, negative = inhibition: at the top concentration
Sequence (P25779 123-467 limits assumed): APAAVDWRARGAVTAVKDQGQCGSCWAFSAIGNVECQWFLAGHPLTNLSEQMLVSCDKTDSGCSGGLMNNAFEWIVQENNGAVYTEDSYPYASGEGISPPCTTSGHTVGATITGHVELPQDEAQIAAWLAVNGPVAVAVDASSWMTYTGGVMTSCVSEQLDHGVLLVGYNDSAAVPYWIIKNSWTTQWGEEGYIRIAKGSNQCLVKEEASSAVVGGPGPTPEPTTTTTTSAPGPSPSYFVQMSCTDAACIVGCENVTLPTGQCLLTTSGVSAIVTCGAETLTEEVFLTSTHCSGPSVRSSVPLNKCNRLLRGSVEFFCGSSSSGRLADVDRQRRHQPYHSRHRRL
Procedure: Cruzain is a cysteine protease from the tropical parasite Trypanosoma cruzi. This assay protocol is for an initial exploratory first round of benzimidazole-based inhibitors. Cruzain was assayed by the use of fluorogenic coumarin-based substrate Z-FR-AMC: proteolytic cleavage releases AMC, whose fluorescence is measured at 360 nm excitation and 450 nm emission. Purified cruzain was supplied by the labs of Prof. James McKerrow and Brian Shoichet, UC San Francisco. This assay had 0.01% Triton X-100 concentration.
See following references for additional details:
Assay Provider: Shoichet, Brian; University of California, San Fancisco
Screening Center PI: Austin, C.P.
Screening Center: NIH Chemical Genomics Center [NCGC]
Buffer: 100 mM Sodium Acetate, pH 5.5, 5 mM DTT, Triton X-100 concentration: 0.01%.
Buffer in columns 3 and 4 as negative control (no enzyme).
Substrate solution: 2 uM final concentration of Z-FR-AMC (catalog number I-1160, Bachem) dispensed throughout the plate.
Enzyme: 1.5 nM Cruzain final concentration in columns 1, 2, 5-48. Column 1 is neutral (100% activity). Column 2 contained titration of covalent inhibitor K11777, starting concentration 1 mM, then 1:2 dilution in duplicate).
Three uL of enzyme or buffer were dispensed to 1536-well Greiner black solid bottom plates. Compounds and controls (23 nL) were transferred via Kalypsys PinTool. The plates were incubated for 15 min at room temperature, and then 1 uL of substrate solution was added to start the reaction. The plates were immediately transferred to and read 4 times every 30 seconds for 2 min on ViewLux High-throughput CCD imager (Perkin-Elmer) using 360 nm excitation and 450 nm emission fluorescence protocol. The fluorescence intensity difference between the third and the first time points (time lapse of 60 seconds) was used to compute reaction progress.

Compound	activity change, negative = inhibition	Potency
CC(C)(C)OC(=O)NCc1nnc(-c2nc3ccccc3[nH]2)o1	-4.26% (inactive)	–
CC(C)(C)OC(=O)NCC(=O)NNC(=O)c1nc2ccccc2[nH]1	2.49% (inactive)	–
O=C(NCCc1nc2ccccc2n1CCO)C1CCCCC1	–	6.46 µM (active)
CC(C)(C)OC(=O)Cc1nnc(-c2nc3ccccc3[nH]2)o1	-0.371% (inactive)	–
O=C(NCc1nnc(-c2nc3ccccc3[nH]2)o1)C1CCCCC1	10.7% (inactive)	–
Cc1ccc(C)c(OCCn2c(CCNC(=O)C3CCCCC3)nc3ccccc32)c1	–	1.62 µM (active)
Cc1ccc(C)c(OCCn2c(CCNC(=O)COc3ccc(F)cc3)nc3ccccc32)c1	–	9.13 µM (active)
O=C(Cc1nnc(-c2nc3ccccc3[nH]2)o1)Nc1cc(C(F)(F)F)ccc1Cl	4.58% (inactive)	–
O=C(COc1ccccc1Br)NCCc1nc2ccccc2[nH]1	–	3.63 µM (active)
O=C(NNC(=O)c1nc2ccccc2[nH]1)OCc1ccccc1	-7.65% (inactive)	–
O=C(COc1ccc(F)cc1)NCCc1nc2ccccc2[nH]1	–	4.08 µM (active)
